The supplement of paper PMC6411743
± gives the standard deviation of the averaged measurements. Of roughly 5,400 targets only a part is listed; those with the largest changes were picked by preference.

Compound: Nc1nc2c(ncn2[C@@H]2O[C@H](COP(=O)(O)OP(=O)(O)OP(=O)(O)O)[C@@H](O)[C@H]2O)c(=O)[nH]1 [guanosine triphosphate]
Experiment: NP40-soluble protein abundance relative to vehicle (solubility fold change) (ratio); higher = more soluble protein in presence of GTP
Conditions: concentration: 1mM
Summary of the method: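 Values are fold changes against the detergent-processed vehicle, based on vsn-normalised intensities. Jurkat crude lysate was treated at eight concentrations from 0.1 to 10 mM (10 min at room temperature, then 3 min at 37 °C), solubilised with 0.8% NP40 and benzonase, ultracentrifuged and analysed by TMT-labelled LC-MS/MS over three independent experiments.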

Sequence of UniProt P17029 (P17029 whole entry): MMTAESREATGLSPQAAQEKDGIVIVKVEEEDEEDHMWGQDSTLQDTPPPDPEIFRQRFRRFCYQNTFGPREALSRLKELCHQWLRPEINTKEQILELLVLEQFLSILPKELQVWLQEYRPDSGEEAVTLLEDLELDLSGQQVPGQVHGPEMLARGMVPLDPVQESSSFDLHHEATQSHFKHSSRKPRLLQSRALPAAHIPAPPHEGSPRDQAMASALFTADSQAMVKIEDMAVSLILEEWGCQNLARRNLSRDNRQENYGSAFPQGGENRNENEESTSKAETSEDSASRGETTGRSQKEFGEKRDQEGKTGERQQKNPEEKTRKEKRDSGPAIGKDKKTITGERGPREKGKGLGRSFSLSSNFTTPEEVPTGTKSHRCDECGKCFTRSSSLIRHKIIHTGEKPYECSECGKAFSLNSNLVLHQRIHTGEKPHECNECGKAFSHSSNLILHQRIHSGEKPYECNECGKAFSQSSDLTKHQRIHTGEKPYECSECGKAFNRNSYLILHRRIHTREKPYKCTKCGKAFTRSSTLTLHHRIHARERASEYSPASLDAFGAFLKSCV
Sequence of UniProt P16401 (P16401 whole entry): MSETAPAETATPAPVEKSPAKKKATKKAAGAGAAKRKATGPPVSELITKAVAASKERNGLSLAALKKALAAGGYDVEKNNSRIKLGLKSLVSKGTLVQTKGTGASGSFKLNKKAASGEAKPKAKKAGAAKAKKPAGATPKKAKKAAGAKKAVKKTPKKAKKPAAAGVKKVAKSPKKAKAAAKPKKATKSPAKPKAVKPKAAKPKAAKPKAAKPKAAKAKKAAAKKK
Sequence of UniProt P49588 (P49588 whole entry): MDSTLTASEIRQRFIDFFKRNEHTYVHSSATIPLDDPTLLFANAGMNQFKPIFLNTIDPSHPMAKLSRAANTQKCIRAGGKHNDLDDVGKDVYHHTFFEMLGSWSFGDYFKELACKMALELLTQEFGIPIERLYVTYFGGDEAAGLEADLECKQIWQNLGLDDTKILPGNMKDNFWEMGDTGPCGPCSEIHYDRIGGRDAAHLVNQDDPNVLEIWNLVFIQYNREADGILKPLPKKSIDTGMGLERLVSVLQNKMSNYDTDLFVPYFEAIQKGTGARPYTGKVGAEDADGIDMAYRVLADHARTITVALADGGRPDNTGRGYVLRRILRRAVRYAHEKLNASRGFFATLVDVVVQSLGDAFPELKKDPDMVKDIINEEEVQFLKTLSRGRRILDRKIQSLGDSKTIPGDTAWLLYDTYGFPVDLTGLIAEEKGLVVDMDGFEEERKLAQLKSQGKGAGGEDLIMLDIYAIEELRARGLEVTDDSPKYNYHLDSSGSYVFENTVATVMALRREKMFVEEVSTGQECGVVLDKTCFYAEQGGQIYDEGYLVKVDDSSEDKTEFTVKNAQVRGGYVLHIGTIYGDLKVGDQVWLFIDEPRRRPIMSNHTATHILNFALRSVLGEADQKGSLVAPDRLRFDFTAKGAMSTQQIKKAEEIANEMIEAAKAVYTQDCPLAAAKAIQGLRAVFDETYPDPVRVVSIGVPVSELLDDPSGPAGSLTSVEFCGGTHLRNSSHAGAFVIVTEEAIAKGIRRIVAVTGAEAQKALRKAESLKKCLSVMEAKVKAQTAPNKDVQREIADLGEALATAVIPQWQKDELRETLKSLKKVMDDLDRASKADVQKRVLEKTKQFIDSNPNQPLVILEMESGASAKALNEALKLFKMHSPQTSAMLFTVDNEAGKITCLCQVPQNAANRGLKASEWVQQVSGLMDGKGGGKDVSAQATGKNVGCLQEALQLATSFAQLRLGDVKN
Sequence of UniProt O14925 (O14925 whole entry): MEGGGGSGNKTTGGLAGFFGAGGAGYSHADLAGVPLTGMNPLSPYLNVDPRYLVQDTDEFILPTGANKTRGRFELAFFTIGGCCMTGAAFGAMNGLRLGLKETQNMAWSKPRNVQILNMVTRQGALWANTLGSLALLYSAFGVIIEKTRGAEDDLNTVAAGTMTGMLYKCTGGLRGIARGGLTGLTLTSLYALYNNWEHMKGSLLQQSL
Sequence of UniProt P23246 (P23246 whole entry): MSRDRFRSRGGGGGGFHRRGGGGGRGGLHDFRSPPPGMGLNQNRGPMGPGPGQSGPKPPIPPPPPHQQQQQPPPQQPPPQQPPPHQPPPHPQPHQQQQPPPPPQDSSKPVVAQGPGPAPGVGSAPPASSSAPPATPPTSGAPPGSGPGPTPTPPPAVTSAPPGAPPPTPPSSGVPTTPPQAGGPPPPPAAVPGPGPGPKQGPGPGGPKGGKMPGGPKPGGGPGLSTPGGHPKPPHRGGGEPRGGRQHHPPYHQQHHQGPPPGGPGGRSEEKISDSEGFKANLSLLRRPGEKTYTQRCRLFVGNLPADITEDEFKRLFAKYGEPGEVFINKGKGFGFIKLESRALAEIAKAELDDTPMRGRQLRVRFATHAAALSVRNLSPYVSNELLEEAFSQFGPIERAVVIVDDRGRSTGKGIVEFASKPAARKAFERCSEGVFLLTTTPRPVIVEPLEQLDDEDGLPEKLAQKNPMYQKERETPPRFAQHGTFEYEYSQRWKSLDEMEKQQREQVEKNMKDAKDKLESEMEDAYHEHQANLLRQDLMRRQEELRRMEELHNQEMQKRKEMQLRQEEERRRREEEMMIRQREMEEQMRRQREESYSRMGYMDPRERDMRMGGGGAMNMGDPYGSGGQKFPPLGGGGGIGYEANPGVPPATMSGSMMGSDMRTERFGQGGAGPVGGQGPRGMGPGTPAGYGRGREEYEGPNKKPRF
Sequence of UniProt P17096 (P17096 whole entry): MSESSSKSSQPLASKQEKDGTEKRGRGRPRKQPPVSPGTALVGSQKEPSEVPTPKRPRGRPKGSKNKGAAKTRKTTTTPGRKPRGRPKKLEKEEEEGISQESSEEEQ
Sequence of UniProt P50583 (P50583 whole entry): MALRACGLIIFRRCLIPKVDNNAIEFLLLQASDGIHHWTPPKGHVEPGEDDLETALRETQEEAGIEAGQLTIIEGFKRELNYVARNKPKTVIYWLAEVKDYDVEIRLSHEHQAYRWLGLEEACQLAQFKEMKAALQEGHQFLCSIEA
Sequence of UniProt P51114 (P51114 whole entry): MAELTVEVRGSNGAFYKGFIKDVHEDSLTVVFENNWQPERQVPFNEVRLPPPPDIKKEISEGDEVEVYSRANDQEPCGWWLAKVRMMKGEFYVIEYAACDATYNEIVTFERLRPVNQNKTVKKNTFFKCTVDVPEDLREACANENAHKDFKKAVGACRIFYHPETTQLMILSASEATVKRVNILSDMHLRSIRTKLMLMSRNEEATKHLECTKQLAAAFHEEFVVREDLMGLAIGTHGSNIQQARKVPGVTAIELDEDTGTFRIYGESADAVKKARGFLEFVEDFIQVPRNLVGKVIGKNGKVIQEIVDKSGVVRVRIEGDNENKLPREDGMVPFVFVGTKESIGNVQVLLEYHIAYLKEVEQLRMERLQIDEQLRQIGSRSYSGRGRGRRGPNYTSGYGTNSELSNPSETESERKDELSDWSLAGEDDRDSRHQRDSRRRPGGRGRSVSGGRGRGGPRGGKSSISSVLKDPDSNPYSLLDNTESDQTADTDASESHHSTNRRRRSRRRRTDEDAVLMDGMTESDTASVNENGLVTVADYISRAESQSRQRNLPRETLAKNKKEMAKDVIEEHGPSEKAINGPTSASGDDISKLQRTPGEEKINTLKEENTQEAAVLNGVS
Sequence of UniProt O60861 (O60861 whole entry): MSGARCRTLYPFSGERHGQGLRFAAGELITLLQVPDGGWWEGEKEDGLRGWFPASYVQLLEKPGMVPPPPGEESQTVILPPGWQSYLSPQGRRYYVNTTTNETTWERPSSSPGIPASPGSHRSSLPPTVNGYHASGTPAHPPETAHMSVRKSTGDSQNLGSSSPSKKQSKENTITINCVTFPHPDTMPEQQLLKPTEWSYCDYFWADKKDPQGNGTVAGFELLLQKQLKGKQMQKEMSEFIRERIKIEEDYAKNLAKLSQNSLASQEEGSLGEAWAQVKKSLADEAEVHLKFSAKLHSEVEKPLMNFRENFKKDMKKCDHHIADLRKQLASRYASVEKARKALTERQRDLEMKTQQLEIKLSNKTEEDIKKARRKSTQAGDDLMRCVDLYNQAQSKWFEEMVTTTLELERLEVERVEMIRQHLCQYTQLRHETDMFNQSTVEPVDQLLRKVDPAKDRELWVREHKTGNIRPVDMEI
Sequence of UniProt O15111 (O15111 whole entry): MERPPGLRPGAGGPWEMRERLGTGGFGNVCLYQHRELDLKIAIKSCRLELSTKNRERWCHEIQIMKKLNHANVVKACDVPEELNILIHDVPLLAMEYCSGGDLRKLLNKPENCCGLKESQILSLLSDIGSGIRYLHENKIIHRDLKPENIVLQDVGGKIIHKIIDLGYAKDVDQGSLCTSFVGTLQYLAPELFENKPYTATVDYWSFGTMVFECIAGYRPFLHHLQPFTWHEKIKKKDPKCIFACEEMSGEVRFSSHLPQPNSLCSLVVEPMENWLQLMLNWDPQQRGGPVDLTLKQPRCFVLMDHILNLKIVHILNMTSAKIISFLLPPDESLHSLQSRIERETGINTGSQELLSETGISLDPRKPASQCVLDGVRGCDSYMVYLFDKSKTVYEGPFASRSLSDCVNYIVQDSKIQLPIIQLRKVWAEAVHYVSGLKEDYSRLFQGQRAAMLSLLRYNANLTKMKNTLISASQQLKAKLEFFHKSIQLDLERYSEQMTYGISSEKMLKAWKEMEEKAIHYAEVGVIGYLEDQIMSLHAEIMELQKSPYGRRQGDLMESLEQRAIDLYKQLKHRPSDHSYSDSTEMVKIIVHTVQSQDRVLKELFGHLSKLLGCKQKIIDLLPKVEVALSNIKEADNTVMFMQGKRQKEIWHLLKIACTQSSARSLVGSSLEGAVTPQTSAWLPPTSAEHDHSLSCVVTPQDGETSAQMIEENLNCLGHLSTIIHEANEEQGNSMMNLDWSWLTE

Target	NP40-soluble protein abundance
P15531-2|P22392-2|Q32Q12 (UniProt Q32Q12+P22392+P15531)	0.903 ± 0.045
UniProt P17096|P17096-2	1.21 ± 0.081
ARID1A (UniProt O14497)	1.08 ± 0.055
ARPC1B (UniProt O15143)	0.933 ± 0.034
CDC34 (UniProt P49427)	1.79 ± 0.077
PPT1 (UniProt P50897)	0.968 ± 0.083
AKR1A1 (UniProt P14550)	0.888 ± 0.04
PSMB4 (UniProt P28070)	0.939 ± 0.11
UniProt O95758-2|O95758-6|O95758|O95758-1|O95758-4|O95758-5|O95758-7	1.02 ± 0.064
UniProt O75170|O75170-2|O75170-3|O75170-4|O75170-5	1.03 ± 0.12
J3QQJ5|Q9Y2L5 (UniProt Q9Y2L5)	1.05 ± 0.091
TIMM23 (UniProt O14925)	0.856 ± 0.016
UniProt P30622|P30622-1	1.01 ± 0.08
UniProt P49840	0.913 ± 0.022
UniProt O00567	1.1 ± 0.087
UniProt O60861|O60861-1|O60861-4	1.01 ± 0.047
XPO1 (UniProt O14980)	0.936 ± 0.022
UniProt P04150|P04150-10|P04150-2|P04150-3|P04150-5|P04150-6|P04150-7|P04150-8|P04150-9|P04150-11|P04150-12|P04150-13	1.14 ± 0.072
UniProt O75582|A0A0A0MQV2	0.965 ± 0.044
PPIF (UniProt P30405)	0.863 ± 0.064

Target	NP40-soluble protein abundance
HMGN4 (UniProt O00479)	1.02 ± 0.12
UniProt O15111	0.963 ± 0.052
DNAJC8 (UniProt O75937)	1.1 ± 0.17
NUDT2 (UniProt P50583)	0.884 ± 0.15
UniProt P49588|P49588-2	0.928 ± 0.032
FXR1 (UniProt P51114)	1.31 ± 0.042
HIST1H1B (UniProt P16401)	1.09 ± 0.037
UniProt P48634|P48634-2|P48634-3	1.19 ± 0.1
UniProt P09651|P09651-2	1.17 ± 0.11
NUP62 (UniProt P37198)	1.01 ± 0.021
UniProt P38159|P38159-2	1.18 ± 0.036
URB1 (UniProt O60287)	1.21 ± 0.076
RPL21 (UniProt P46778)	1.05 ± 0.12
NUDT21 (UniProt O43809)	1.64 ± 0.21
UniProt O43865	0.959 ± 0.057
SFPQ (UniProt P23246)	1.03 ± 0.13
ZKSCAN1 (UniProt P17029)	0.987 ± 0.047
UniProt P09564	1.09 ± 0.19
EEF2K (UniProt O00418)	0.944 ± 0.02

Same assay, conditions: concentration: 2mM

Target	NP40-soluble protein abundance
P15531-2|P22392-2|Q32Q12 (UniProt Q32Q12+P22392+P15531)	0.909 ± 0.068
UniProt P17096|P17096-2	1.33 ± 0.12
ARID1A (UniProt O14497)	1.08 ± 0.084
ARPC1B (UniProt O15143)	0.942 ± 0.062
CDC34 (UniProt P49427)	1.15 ± 0.11
PPT1 (UniProt P50897)	0.872 ± 0.12
AKR1A1 (UniProt P14550)	0.876 ± 0.037
PSMB4 (UniProt P28070)	1.04 ± 0.14
UniProt O95758-2|O95758-6|O95758|O95758-1|O95758-4|O95758-5|O95758-7	1.05 ± 0.11
UniProt O75170|O75170-2|O75170-3|O75170-4|O75170-5	1 ± 0.043
J3QQJ5|Q9Y2L5 (UniProt Q9Y2L5)	1.03 ± 0.11
TIMM23 (UniProt O14925)	0.892 ± 0.02
UniProt P30622|P30622-1	0.97 ± 0.11
UniProt P49840	0.939 ± 0.02
UniProt O00567	1.23 ± 0.075
UniProt O60861|O60861-1|O60861-4	0.94 ± 0.063
XPO1 (UniProt O14980)	0.926 ± 0.072
UniProt P04150|P04150-10|P04150-2|P04150-3|P04150-5|P04150-6|P04150-7|P04150-8|P04150-9|P04150-11|P04150-12|P04150-13	1.07 ± 0.029
UniProt O75582|A0A0A0MQV2	0.965 ± 0.068
PPIF (UniProt P30405)	0.876 ± 0.078

Target	NP40-soluble protein abundance
HMGN4 (UniProt O00479)	1.31 ± 0.04
UniProt O15111	0.964 ± 0.081
DNAJC8 (UniProt O75937)	1.09 ± 0.056
NUDT2 (UniProt P50583)	0.877 ± 0.15
UniProt P49588|P49588-2	0.895 ± 0.034
FXR1 (UniProt P51114)	1.54 ± 0.07
HIST1H1B (UniProt P16401)	1.15 ± 0.014
UniProt P48634|P48634-2|P48634-3	1.27 ± 0.03
UniProt P09651|P09651-2	1.16 ± 0.065
NUP62 (UniProt P37198)	0.955 ± 0.038
UniProt P38159|P38159-2	1.29 ± 0.043
URB1 (UniProt O60287)	1.41 ± 0.097
RPL21 (UniProt P46778)	1.01 ± 0.14
NUDT21 (UniProt O43809)	1.86 ± 0.31
UniProt O43865	0.944 ± 0.025
SFPQ (UniProt P23246)	1.23 ± 0.14
ZKSCAN1 (UniProt P17029)	0.958 ± 0.024
UniProt P09564	0.942 ± 0.15
EEF2K (UniProt O00418)	0.954 ± 0.044

Same assay, conditions: concentration: 4mM

Target	NP40-soluble protein abundance
P15531-2|P22392-2|Q32Q12 (UniProt Q32Q12+P22392+P15531)	0.9 ± 0.017
UniProt P17096|P17096-2	1.37 ± 0.14
ARID1A (UniProt O14497)	1.1 ± 0.1
ARPC1B (UniProt O15143)	0.928 ± 0.056
CDC34 (UniProt P49427)	1.16 ± 0.092
PPT1 (UniProt P50897)	0.873 ± 0.068
AKR1A1 (UniProt P14550)	0.873 ± 0.047
PSMB4 (UniProt P28070)	1.05 ± 0.21
UniProt O95758-2|O95758-6|O95758|O95758-1|O95758-4|O95758-5|O95758-7	0.994 ± 0.088
UniProt O75170|O75170-2|O75170-3|O75170-4|O75170-5	0.973 ± 0.071
J3QQJ5|Q9Y2L5 (UniProt Q9Y2L5)	1 ± 0.14
TIMM23 (UniProt O14925)	0.904 ± 0.043
UniProt P30622|P30622-1	0.953 ± 0.076
UniProt P49840	0.921 ± 0.044
UniProt O00567	1.55 ± 0.12
UniProt O60861|O60861-1|O60861-4	0.935 ± 0.035
XPO1 (UniProt O14980)	0.916 ± 0.054
UniProt P04150|P04150-10|P04150-2|P04150-3|P04150-5|P04150-6|P04150-7|P04150-8|P04150-9|P04150-11|P04150-12|P04150-13	1.01 ± 0.043
UniProt O75582|A0A0A0MQV2	0.979 ± 0.083
PPIF (UniProt P30405)	0.853 ± 0.091

Target	NP40-soluble protein abundance
HMGN4 (UniProt O00479)	1.83 ± 0.15
UniProt O15111	0.961 ± 0.06
DNAJC8 (UniProt O75937)	1.08 ± 0.14
NUDT2 (UniProt P50583)	1.8 ± 0.49
UniProt P49588|P49588-2	0.876 ± 0.043
FXR1 (UniProt P51114)	1.885 ± 0.0094
HIST1H1B (UniProt P16401)	1.22 ± 0.042
UniProt P48634|P48634-2|P48634-3	1.42 ± 0.062
UniProt P09651|P09651-2	1.16 ± 0.08
NUP62 (UniProt P37198)	0.988 ± 0.064
UniProt P38159|P38159-2	1.47 ± 0.052
URB1 (UniProt O60287)	1.79 ± 0.072
RPL21 (UniProt P46778)	0.914 ± 0.2
NUDT21 (UniProt O43809)	2.02 ± 0.39
UniProt O43865	0.914 ± 0.021
SFPQ (UniProt P23246)	1.61 ± 0.22
ZKSCAN1 (UniProt P17029)	0.963 ± 0.015
UniProt P09564	1.02 ± 0.13
EEF2K (UniProt O00418)	0.913 ± 0.028
